Each structure is given as a SMILES string. A number with no mark means an inactive call. Records with an inconclusive call do not appear. Calls of active or inactive are those of the source. Unless noted, calls come from the whole dose curve. Where only a bound is given, the exact number is not on record here.

The target in one assay is Lysosomal acid glucosylceramidase (Homo sapiens) (UniProt P04062). The experiment in a line: Glucocerebrosidase-p2 (AID 348; in the data active = potency below about 10 µM; note: potency is the fitted concentration of half-maximal effect). The conditions noted are these: purified GBA, blue fluorogenic substrate, 40 min. An outline of the steps: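 Compounds titrated from 0.6 nM upwards against 0.2 nM enzyme in pH 5.9 citric acid/KH2PO4, taurocholate, tween-20; blue fluorogenic substrate 80 uM, 40 min room temperature, stopped and read Ex 365/Em 440 for AC50.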
Chain of Lysosomal acid glucosylceramidase (Homo sapiens) (P04062 whole entry, looked up): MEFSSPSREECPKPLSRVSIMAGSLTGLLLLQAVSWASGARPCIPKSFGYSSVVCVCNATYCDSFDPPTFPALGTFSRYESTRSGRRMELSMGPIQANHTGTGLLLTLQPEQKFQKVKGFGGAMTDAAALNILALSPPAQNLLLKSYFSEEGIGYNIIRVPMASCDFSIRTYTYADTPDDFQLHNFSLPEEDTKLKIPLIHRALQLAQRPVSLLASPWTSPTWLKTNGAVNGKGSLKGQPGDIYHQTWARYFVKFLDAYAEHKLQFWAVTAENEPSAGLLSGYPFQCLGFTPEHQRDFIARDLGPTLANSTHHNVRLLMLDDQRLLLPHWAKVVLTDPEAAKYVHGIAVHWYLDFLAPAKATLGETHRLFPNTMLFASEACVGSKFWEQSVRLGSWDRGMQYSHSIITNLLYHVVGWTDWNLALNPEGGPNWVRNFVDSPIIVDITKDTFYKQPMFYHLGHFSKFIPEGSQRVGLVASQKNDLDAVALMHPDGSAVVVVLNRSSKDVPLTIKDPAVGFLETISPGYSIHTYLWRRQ
`O=S(=O)(O)c1ccc2cc(N=Nc3cc(S(=O)(=O)O)c4cccnc4c3O)ccc2c1`: the Potency was greater than 11.4 µM. On the same count and under the same terms, the figure for `NC(=O)c1nnn(Cc2cc(Cl)c(C(=O)c3ccc(Cl)cc3)c(Cl)c2)c1N` is greater than 11.4 µM. For the compound `CN(C)c1ccccc1CN1CCCN(Cc2ccccc2N(C)C)C1c1ccncc1`, the Potency was greater than 11.4 µM.

System in another assay: not listed separately
The experiment in a line: AP1 Signaling Pathway (AID 357; active = well fitted curve in either direction with a large enough effect, not every such curve was filed as active;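 note: ME-180 reporter cells stimulated with EGF at its EC50 level; % is set by controls: 0 for no effect and ±100 for the full control effect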). The conditions noted are these: ME-180 (cervical carcinoma) AP-1-bla reporter, EGF-induced, beta-lactamase ratio, 5 h; series mostly up to 17.2 µM; activity change, negative = inhibition: at the top concentration. The procedure, abridged:
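Beta-lactamase reporter under AP-1 response element, ME-180 background. Stimulus: EC50 EGF. Compound exposure 5 h, 37 °C. Detection: CCF4, 2.5 h RT, 460/530 nm. Values: AC50 from titration.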
Regarding `O=S(=O)(O)c1ccc2cc(N=Nc3cc(S(=O)(=O)O)c4cccnc4c3O)ccc2c1`, the “activity change, negative = inhibition” value is 0.545% [at 7.69 µM].

Consider `NC(=O)c1nnn(Cc2cc(Cl)c(C(=O)c3ccc(Cl)cc3)c(Cl)c2)c1N`, for which the “activity change, negative = inhibition” value is -14.6% [at 7.69 µM]. Still for that read-out and setting: the figure for `C=C1c2cccc(O)c2C(O)=C2C(=O)[C@@]3(O)C(O)=C(C(N)=O)C(=O)[C@@H](N(C)C)[C@@H]3[C@@H](O)[C@H]12` is 3.14%; for `CN[C@H]1[C@@H](O[C@@H]2[C@H](O[C@@H]3[C@@H](O)[C@@H](O)[C@@H](N=C(N)N)[C@@H](O)[C@@H]3N=C(N)N)O[C@H](C)[C@@]2(O)C=O)O[C@@H](CO)[C@@H](O)[C@H]1O` it is 4.01%. The same measure, in the same setting: in the case of `CC(NCCc1ccc(O)cc1)C(O)c1ccc(O)cc1` (centres undefined) it was -10.3%; in that of `NCC1CCC(C(=O)O)CC1` (centres undefined), 5.47%; in that of `NS(=O)(=O)c1cc(Cl)c(Cl)c(S(N)(=O)=O)c1`, -1.94%. With `Cc1cc2nc3c(=O)[nH]c(=O)nc-3n(CC(O)C(O)C(O)CO)c2cc1C` (centres undefined), the “activity change, negative = inhibition” value is -5.67%.

In the case of `CN(C)c1ccccc1CN1CCCN(Cc2ccccc2N(C)C)C1c1ccncc1`, the “activity change, negative = inhibition” value is 10.5% [at 7.69 µM].

In the next assay the target is Cytochrome P450 1A2 (Homo sapiens) (UniProt P05177). The experiment in a line: p450-cyp1a2 (AID 410).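 For activity change, negative = inhibition: -100% = full effect of reference inhibitor.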 Note: potency is the fitted concentration of half-maximal effect. To be noted: recombinant CYP1A2, luciferin-ME demethylation, luminescence; series mostly up to 25.6 µM; activity change, negative = inhibition: at the top concentration. An outline of the steps: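 Inhibition was calculated relative to 57 uM furafylline (full inhibition). The reaction used human CYP1A2 at 20nM with Luciferin-ME at its Km, 100uM, driven by an NADPH-regenerating system for 60 min at room temperature.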
Chain of Cytochrome P450 1A2 (Homo sapiens) (P05177 whole entry, looked up): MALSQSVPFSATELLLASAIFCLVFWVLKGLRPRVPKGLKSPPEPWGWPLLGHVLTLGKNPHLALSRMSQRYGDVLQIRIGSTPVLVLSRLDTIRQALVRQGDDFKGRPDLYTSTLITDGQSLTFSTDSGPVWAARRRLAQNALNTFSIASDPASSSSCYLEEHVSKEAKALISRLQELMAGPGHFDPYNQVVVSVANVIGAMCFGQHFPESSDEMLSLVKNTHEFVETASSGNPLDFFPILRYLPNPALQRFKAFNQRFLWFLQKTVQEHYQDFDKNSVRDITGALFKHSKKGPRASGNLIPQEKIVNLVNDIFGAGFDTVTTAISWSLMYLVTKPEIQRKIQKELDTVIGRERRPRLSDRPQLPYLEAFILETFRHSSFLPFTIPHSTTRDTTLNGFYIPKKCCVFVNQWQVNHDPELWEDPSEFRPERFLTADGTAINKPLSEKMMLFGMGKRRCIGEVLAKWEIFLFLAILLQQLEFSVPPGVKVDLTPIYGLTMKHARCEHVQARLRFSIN
As to `Cc1cc(NC(=O)Nc2ccc(N(C)C)cc2)c2cc(F)cc(F)c2n1`, the Potency is 0.126 µM (active). On the same count and under the same terms, the figure for `Clc1ccc(COC(Cn2ccnc2)c2ccc(Cl)cc2Cl)c(Cl)c1` (centres undefined) is 1.26 µM (active). In the case of `O=S(=O)(O)c1ccc2cc(N=Nc3cc(S(=O)(=O)O)c4cccnc4c3O)ccc2c1`, the activity change, negative = inhibition is -18.8% [at 2.29 µM]. With `Cc1ccc(NC(=O)c2cccc(N(C)C)c2)cc1NC(=O)c1ccc(O)cc1`, the Potency is 1.26 µM (active).

As for `CN(C)CCN(Cc1ccc(Cl)cc1)c1ccccn1`, the Potency was 12.6 µM (active).

Turning to `NC(=O)c1nnn(Cc2cc(Cl)c(C(=O)c3ccc(Cl)cc3)c(Cl)c2)c1N`, the activity change, negative = inhibition is -2.2% [at 2.29 µM]. For `C=C1c2cccc(O)c2C(O)=C2C(=O)[C@@]3(O)C(O)=C(C(N)=O)C(=O)[C@@H](N(C)C)[C@@H]3[C@@H](O)[C@H]12`, the “activity change, negative = inhibition” value is -1.1%. Same read-out and setting: in the case of `CN[C@H]1[C@@H](O[C@@H]2[C@H](O[C@@H]3[C@@H](O)[C@@H](O)[C@@H](N=C(N)N)[C@@H](O)[C@@H]3N=C(N)N)O[C@H](C)[C@@]2(O)C=O)O[C@@H](CO)[C@@H](O)[C@H]1O` it was -0.4%.

Take `CCC(=C(CC)c1ccc(O)cc1)c1ccc(O)cc1`: the Potency was 15.8 µM (active). Take `NCC1CCC(C(=O)O)CC1` (centres undefined): the “activity change, negative = inhibition” value was -3.7%. Still for that read-out and setting: the figure for `NS(=O)(=O)c1cc(Cl)c(Cl)c(S(N)(=O)=O)c1` is -15.8%. On the same count and under the same terms, the figure for `CN(C)c1ccccc1CN1CCCN(Cc2ccccc2N(C)C)C1c1ccncc1` is 3.1% [at 11.4 µM].

The values are drawn from PubChem BioAssay (NCATS).
